Compounds with a hit are over-represented: about 15% of the library has one in this group of screens.
VP16 counter = VP16 counterscreen qHTS for inhibitors of ROR gamma transcriptional activity; Potency, µM (top dose mostly 53.6 µM), for the others: at the top dose activity, negative = inhibition, actives largely listed as inhibitors; AID 2546, 2010; 310,000 tested, 3.5% active; Drosophila S2 Gal4-VP16 UAS-luciferase, luminescence, 20 h;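 also: Gal4-VP16 expression switched on by copper sulfate through the metallothionein promoter; nearly all actives have a fitted effect of over 50% in size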
RORgamma inh = qHTS for inhibitors of ROR gamma transcriptional activity; Drosophila S2 Gal4-RORgamma UAS-luciferase reporter, 20 h; 310,000 tested, 5.4% active; AID 2551, 2010; Potency, µM (titrated, usually from 53.6 µM), for the others: at the top dose activity change, negative = inhibition, hits mostly inhibitors; Nuclear receptor ROR-gamma (Mus musculus), P51450; also: nearly all actives have a fitted effect of over 60% in size
Target sequence (P51450 whole entry, looked up, the tested form may be a part): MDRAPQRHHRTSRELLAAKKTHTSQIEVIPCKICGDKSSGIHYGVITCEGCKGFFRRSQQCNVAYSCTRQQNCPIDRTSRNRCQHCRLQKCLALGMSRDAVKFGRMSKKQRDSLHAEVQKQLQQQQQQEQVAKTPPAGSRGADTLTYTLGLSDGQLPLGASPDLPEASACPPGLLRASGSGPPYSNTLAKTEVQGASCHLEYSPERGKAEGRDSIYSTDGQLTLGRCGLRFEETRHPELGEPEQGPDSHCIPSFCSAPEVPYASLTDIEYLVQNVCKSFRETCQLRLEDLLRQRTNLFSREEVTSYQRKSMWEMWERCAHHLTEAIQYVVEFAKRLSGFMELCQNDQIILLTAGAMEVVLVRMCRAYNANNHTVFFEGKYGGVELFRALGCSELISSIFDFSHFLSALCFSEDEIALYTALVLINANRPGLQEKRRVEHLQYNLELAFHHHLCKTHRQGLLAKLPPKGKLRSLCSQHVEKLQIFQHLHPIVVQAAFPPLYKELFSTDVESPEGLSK
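Stably transfected Drosophila Schneider cells are the test system, with ROR gamma fused to Gal4 and luciferase under UAS control; luminescence is read after 20 hr of 700 uM copper sulfate induction at ambient temperature.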
TDP1 cell CPT = qHTS for Inhibitors of human tyrosyl-DNA phosphodiesterase 1 (TDP1): qHTS in cells in presence of CPT | chicken DT40 Tdp1-/-;hTDP1 cells + 20 nM CPT, ATP luminescence, 48 h | Potency, µM (series often up to 46.2 µM), inactives show top-dose activity change, negative = growth inhibition, most hits filed as inhibitors | 420,000 tested, 12% active; also: nearly all actives have a fitted effect of over 55% in size
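Cell growth measured by CellTiter-Glo luminescence after a minimum 48 h, 37 C compound exposure with 20 nM CPT in Tdp1-knockout DT40 cells stably expressing hTDP1, seeded 400/well; qHTS titration format.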
12-LOX inh = Primary qHTS assay for inhibitors of human arachidonate 12S-lipoxygenase (ALOX12): Round 2. purified 12hLO, xylenol orange hydroperoxide absorbance. 580,000 tested, 1.1% active. Polyunsaturated fatty acid lipoxygenase ALOX12 (Homo sapiens), P18054. Potency, µM (doses to about 108 µM), for the others: at the top dose activity change, negative = inhibition, most hits filed as inhibitors
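Purified human 12hLO at 150 nM in 25 mM Hepes, 0.01% Triton X-100, pH 7.0, preincubated 15 min at room temperature with compound. Reaction started with 40 uM arachidonic acid, 30 min at room temperature. Hydroperoxide measured by Fe-xylenol orange, 573/405 nm absorbance ratio.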
ELG1 repair inh = qHTS screen for small molecules that inhibit ELG1-dependent DNA repair in human embryonic kidney (HEK293T) cells expressing luciferase-tagged ELG1 | Potency, µM (doses to about 46.1 µM), without a hit: at the highest dose activity change, negative = inhibition, usual class: inhibitors | HEK293T ELG1-luciferase reporter, luminescence, 16 h; DNA damage induced by 5-fluorouridine | 330,000 tested, 2.3% active; also: nearly all actives have a fitted effect of over 55% in size
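DMSO vehicle served as the neutral condition. Each well held 2,000 cells given 5-fluorouridine plus compound; after 16 hr at 37 °C/5% CO2, ONE-Glo was added and luciferase measured 30 min later.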
DT40 TDP1 no CPT = qHTS for Inhibitors of human tyrosyl-DNA phosphodiesterase 1 (TDP1): qHTS in cells in absence of CPT | DT40 Tdp1-/- hTDP1 cells, no CPT, ATP luminescence, 48 h | Potency, µM (highest dose often 46.2 µM), inactives show at the highest dose activity change, negative = growth inhibition, most hits filed as inhibitors | 420,000 tested, 15% active; also: nearly all actives have a fitted effect of over 55% in size
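Camptothecin absent (DMSO only). Human TDP1-complemented DT40 knockout cells, 400 cells/well, 37 °C for minimum 48 hr; ATP measured via CellTiter-Glo, 30 min dark incubation, luminescence.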
Starred values were filed as active, the others as inactive; u = inconclusive; x = not tested or not shown; [ ] = remark or other dose. Calls follow the shape of the dose curve; as a rule, active = well fitted curve in the direction sought with a large enough effect; inconclusive = small, poorly fitted or top-dose-only effect, or another doubt; inactive = no such curve, though single readings can be large; an effect the other way counts as inactive or inconclusive. % is scaled to controls: 0 for no effect and ±100 for the full control effect; potency is read from the fitted curve at half-maximal effect.

SMILES | VP16 counter | RORgamma inh | TDP1 cell CPT | 12-LOX inh | ELG1 repair inh | DT40 TDP1 no CPT
COc1ccccc1Nc1nc(N)nc(CN2CCCCC2)n1 | -11.6%[10 µM] | -40.6% | 1.2% | 39.6% | u | -6.5%
CCCCc1cc(C[C@H]2CNCC[C@H]2CC(=O)N2CCC(Cc3ccccc3)CC2)no1 | x | x | x | 54.6% | x | x
CCN(CC)C(=O)N1CCN(C(=O)N(CC)CC)CC1 | 4.3% | 0.2% | 3.3% | -18.4% | -18.6% | -0.6%
c1ccc(-c2nnc3sc(-c4csc5c4CCCC5)nn23)cc1 | u | 6.31µM* | 20.6µM* | u | u | u
Cc1ccc(NC(=O)CC2=NC(=O)C(CC(=O)Nc3ccccc3F)S2)cc1 (stereo not given) | 2.9% | 31.2% | u | -12.1% | 14.5% | 18.4µM*
Cc1ccc(S(=O)(=O)/N=C(/Nc2ccc(F)cc2F)c2ccc(F)cc2)cc1 | -9.1% | -19.9% | 0.1% | 6.6% | u | 1.4%
O=C(NC1CCN(c2cc(-c3cccs3)[nH]n2)CC1)c1cccc(Cl)c1 | x | x | x | 1.9% | x | x
COc1ccc(C(=O)c2sc(NC(C)C)nc2N)cc1OC | u | -28.4% | u | -12.6% | u | 23.1µM*
CN1CCc2[nH]cnc2C12CCN(C(=O)c1cc(=O)[nH]c3ccccc13)CC2 | x | x | x | 13.0% | x | x
CCCCOC(=O)c1ccc(Nc2nc3ccc(C(=O)c4ccccc4)cc3n3cnnc23)cc1 | x | x | 20.6µM* | -14.9% | x | 16.4µM*
CC(C)(C)c1ccc(NC(=O)N2CCCN(c3c(Cl)cncc3Cl)CC2)cc1 | u | 17.3% | 16.4µM* | -4.2% | u | 7.31µM*
O=C(CSC1=Nc2ccccc2C2=NC(Cc3ccccc3)C(=O)N12)Nc1cccc(Cl)c1 (stereo not given) | x | x | 16.4µM* | u | x | 25.9µM*
Cc1nn(-c2ccc(F)cc2)c2sc(C(=O)OCC(=O)Nc3ccccc3OC(F)F)cc12 | x | x | x | -28.7% | x | x
Cc1ccc(CNC(=O)C23CN(Cc4ccccc4)CC2C(c2cccc([N+](=O)[O-])c2)=NO3)cc1 (stereo not given) | -5.6% | 3.4% | u | 1.7% | -11.3% | 20.6µM*
N#Cc1ccc(NC(=O)Nc2ccc(Cl)cc2)cc1 | 0.6%[0.365 µM] | u | 2.91µM* | 99.1% | u | 3.66µM*
S=C(NCc1ccccc1)N/N=C/c1cccc(Cl)c1 | x | x | x | 51.7% | x | x
CCOc1ccc(NC(=O)CSc2nc3c(oc4ccccc43)c(=O)n2-c2ccccc2C)cc1 | x | x | u | -24.0% | x | 23.1µM*
CCc1ccc(C(c2ccccc2)c2c(C)[nH]c3ccccc23)s1 (stereo not given) | x | x | x | -11.9% | x | x
CN1CCCCC(CC(=O)Nc2ccc(N3CCOCC3)cc2)C1=O (stereo not given) | x | x | x | 35.3% | x | x
Cc1noc(C)c1C1CCCN1C(=O)c1cc(-c2ccco2)on1 (stereo not given) | x | x | x | -9.1% | x | x
Cn1ccnc1SCc1cn2cc(Br)ccc2n1 | 10µM* | 11.2µM* | -1.1% | 475.2% | u | -15.8%
COc1cccc(-c2cc(NC=O)c3ncc(-c4ccc(C(C)=O)cc4)n3c2)c1 | x | x | 3.66µM* | -9.7% | x | 2.31µM*
COc1ccccc1C1CN=NC12CCCc1ccccc1C2=O (stereo not given) | -11.6% | -26.7% | u | 38.9% | -3.9% | u
Cc1ccc(O)c(N=Cc2ccc(C)s2)c1 | -10.5% | -35.7% | -16.9% | u | u | -14.9%
COc1cc(CNn2cn[nH]c2=S)cc(Cl)c1OCc1ccc(F)cc1 | 3.98µM* | 7.08µM* | u | u | -6.9% | -75.7%
